# Assay results as given in publication PMC4552634, “A New Set of Chemical Starting Points with Plasmodium falciparum Transmission-Blocking Potential for Antimalarial Drug Discovery” (PLoS ONE, 2015).
# The whole screen tested about 13,000 compounds, of which about 3,200 (25%) showed an effect of 50% or more. The list shows a part of the results.
# System: P. falciparum stage V gametocytes
# Parameters: BacTiter-Glo ATP luminescence viability of purified stage V gametocytes in 384-well plates, per cent inhibition versus DMSO
# Conditions: 48 h, 5 µM; inhibitor
row,SMILES,% Inhibition [%]
1,CC(=O)N(Cc1cccc(-c2cccc(CNCc3ccc4c(c3)OCO4)c2)c1)C1CCN(Cc2ccccc2)CC1 [TCMDC-140529],-13.98
2,Cc1cc(N(CCN2CCCCC2)CCN2CCCCC2)nc(Nc2ccc(Cl)cc2)n1 [TCMDC-138002],37.36
3,O=C(Nc1ccc(CN2CCOCC2)cc1)c1ccc(-c2ccc(Cl)cc2)o1 [TCMDC-124455],70.13
4,C=CCOC(=O)N1CCC(CNCc2cccc(-c3ccc(-c4nc5cccc(C)c5[nH]4)cc3)c2)C1.O=C(O)C(F)(F)F (stereo not drawn) [TCMDC-133040],4.148
5,COc1cc2cc(Cc3cnc(N)nc3N)ccc2c(OC)c1OC [TCMDC-138023],-6.286
6,O=C(/C=C/c1ccc(Cl)c(Cl)c1)N1CCC(CCN2CCc3[nH]c4ccccc4c3C2)CC1 [TCMDC-134173],-40.99
7,COc1ccc(C2C(C(=O)Nc3ccccc3)=C(C)Nc3c(C(=O)Nc4ccccc4)cnn32)cc1 (centres unmarked) [TCMDC-125284],-13.81
8,Cn1nc(-c2ccc(NC(=O)Nc3cc(C(F)(F)F)ccc3F)c(F)c2)c2cnc(NCCCN3CCOCC3)nc21 [TCMDC-141607],30.03
9,CN(Cc1ccc(C#N)cc1)C1CCN(c2cc(NC(=O)c3ccc(F)cc3)ccn2)CC1 [TCMDC-134978],9.957
10,O=C(NC1CCN(Cc2ccccc2)CC1)c1ccc(CNC2CCN(Cc3ccccc3)CC2)cc1 [TCMDC-140787],27.85
11,CN(C)CC1c2[nH]c3ccccc3c2CCN1C(=O)Nc1ccc(Cl)c(Cl)c1 (centres unmarked) [TCMDC-139004],3.866
12,CCCCN(CCCC)CCCN(CCCN(CCCC)CCCC)c1cc(C)nc(Nc2ccc(Br)cc2)n1 [TCMDC-138004],92.54
13,Fc1ccc(Nc2ccnc3cc(-c4cccc(CNCCN5CCOCC5)c4)ccc23)c(Cl)c1 [TCMDC-138414],41.76
14,CCOc1cc(C(=O)N[C@@H](Cc2ccccc2)[C@H](O)CNCc2cc(OC)cc(OC)c2)cc(N2CCCCS2(=O)=O)c1 [TCMDC-134524],22.64
15,O=C(/C=C/c1ccc(Cl)c(Cl)c1)N1CCC(C(O)CN2CCC(c3c[nH]c4ccccc34)CC2)CC1 (centres unmarked) [TCMDC-134171],19.99
16,COc1ccc(Cc2nc(N=C(N)Nc3ccccc3)ccc2OC)cc1 [TCMDC-138959],88.7
17,COCCN1CCC(N(Cc2ccc(-c3ccc(OC(F)(F)F)cc3)cc2)C(=O)Cn2c(CCc3cccc(F)c3F)cc(=O)c3ccccc32)CC1 [TCMDC-136001],86.7
18,OC(c1ccccc1)C1CN(CCc2ccccc2)CCC1(O)c1ccccc1 (centres unmarked) [TCMDC-131287],-3.552
19,CCC1CCCCN1S(=O)(=O)c1ccc(OC)c(N2CCN(C(=O)C(Cl)(Cl)Cl)CC2)c1 (centres unmarked) [TCMDC-139255],3.13
20,COc1ccc2nccc([C@@H](O)CN3CCC(NC(=O)/C=C/c4c[nH]c5c(C)cccc45)CC3)c2c1 [TCMDC-141000],-6.826
21,COc1cc2ncnc(Nc3ccc(OCc4ccccc4Br)c(Cl)c3)c2cc1OC [TCMDC-131913],20.89
22,CN(C)CCn1cc(C(=O)c2cc(Cl)ccc2O)cc1-c1nc2ccccc2c(=O)[nH]1 [TCMDC-125021],-20.22
23,N#Cc1ccc(C(=O)Nc2cccc(-c3ccc(CN4CCCC4)cc3)c2)cc1 [TCMDC-132639],23.71

row,SMILES,% Inhibition [%]
1,CC(C)C[C@H](NC(=O)c1ccc(OCCN2CCOCC2)cc1)C(=O)N[C@H](/C=N/N1CCN(C)C1=O)CCc1ccccc1 [TCMDC-136154],6.527
2,CNC(=O)C1Cc2c([nH]c3ccc(Cl)cc23)C2(CCN(CCc3ccccc3)CC2)N1 (centres unmarked) [TCMDC-141285],-33.98
3,c1ccc(C23N=C(Nc4nc5ccccc5[nH]4)NC2(c2ccccc2)NC(Nc2nc4ccccc4[nH]2)=N3)cc1 (centres unmarked) [TCMDC-139082],-85.59
4,Cc1ccc(NC(=O)c2ccc(CN3CCCN(CCC(C)C)CC3)cc2)cc1F [TCMDC-136410],-21.57
5,Cc1ccc2c(=O)cc(CCc3cccc(F)c3F)n(CC(=O)N(Cc3ccc(-c4ccc(C(F)(F)F)cc4)cc3)C3CCN(C)CC3)c2n1 [TCMDC-141317],107
6,COc1ccc2ncc(F)c(CCN3C[C@H](CNCc4cc(C#N)c5c(c4)OCCO5)[C@H](O)C3)c2n1 [TCMDC-136275],16.8
7,O=C(Cc1ccc(-n2cnnn2)cc1)N(Cc1cncn1Cc1cccc(C(F)(F)F)c1)CC1CC1 [TCMDC-132461],5.053
8,COc1cc(F)c2nccc([C@@H](O)CN3CCC(NCc4ccc5c(n4)NC(=O)CS5)C(F)C3)c2c1 (stereo partly drawn) [TCMDC-141805],-13.4
9,COc1ccc2nccc([C@@H](O)CN3CCC(NCCOc4cc(F)cc(F)c4)CC3)c2c1 [TCMDC-140510],10.94
10,CN(C)CCC(O)(c1ccc(Br)cc1)c1cccnc1 (stereo not drawn) [TCMDC-131412],-6.865
11,Cc1cc(N(C)CCN(C)C)nc(Nc2ccc(Br)cc2)n1 [TCMDC-137013],18.91
12,O=C(/C=C/c1cccc(Cl)c1)N1CCC(C(O)CN2CCC3(CC2)CN(C(=O)/C=C/c2cccc(Cl)c2)c2ccccc23)CC1 (centres unmarked) [TCMDC-134543],57.97
13,COc1ccc(NC(=O)/C=C/c2ccccc2Cl)cc1OCCN1CCC(N2CCCC2)CC1 [TCMDC-140919],-16.17
14,Nc1nc(N)c2c(ccc3c2ccn3Cc2ccccn2)n1 [TCMDC-137980],111.5
15,CC[C@H]1CN(C/C=C/c2ccc(OC)cc2)CC[C@H]1CCCc1ccnc2ccc(O)cc12 [TCMDC-140258],-1.76
16,CCCc1cc(Cc2cnc(N)nc2N)cc(CC)c1O [TCMDC-138059],-83.65
17,CN(CCCc1c[nH]c2ccccc12)CC1CCN(C(=O)/C=C/c2ccc(Cl)c(Cl)c2)CC1 [TCMDC-140117],55.67
18,O=C(NCc1cccc(F)c1)Nc1cccc(-c2ccc(-c3nc4ccc(C(F)(F)F)cc4[nH]3)cc2)c1 [TCMDC-133288],-40.45
19,CNC(=O)c1ccc2[nH]cc(C3CCN(CC4CCC(NC(=O)/C=C/c5ccc(Cl)c(Cl)c5)CC4)CC3)c2c1 (centres unmarked) [TCMDC-139979],15.16
20,O=C(NCCCN1CCC(N2CCCCC2)CC1)c1ccc2nc(N3CCCCC3)sc2c1 [TCMDC-124404],56.64
21,Cc1cc2c3c(N)nc(N)nc3ccc2n1C [TCMDC-137957],115.7
22,CC(C)CCn1c(Sc2ccc(C#N)c([N+](=O)[O-])c2)nnc1-c1ccc(N(C)C)cc1 [TCMDC-135617],45.75
23,CCn1ccc2c(N3CCCCS3(=O)=O)cc(C(=O)N[C@@H](Cc3ccccc3)[C@H](O)CNC(C)(C)c3cccc(C(F)(F)F)c3)cc21 [TCMDC-135317],87.8

row,SMILES,% Inhibition [%]
1,COc1ccc2nccc([C@@H](O)CN3CCC(NCc4nc5c(F)cccc5[nH]4)CC3)c2c1 [TCMDC-140760],20.74
2,O=C(/C=C/c1ccc(Cl)c(Cl)c1)NCCCCCN1CCC(NC(=O)c2ccc(F)cc2F)CC1 [TCMDC-135842],-11.69
3,NC1CCCN(Cc2ccc(-c3cccc(-c4nc5ccc(F)cc5[nH]4)c3)cc2)C1 (centres unmarked) [TCMDC-133840],68.96
4,COc1ccc2ccccc2c1CNCCCCCCNCc1c(OC)ccc2ccccc12 [TCMDC-137915],112.9
5,COc1ccc(NC(=O)/C=C/c2ccc(-c3ccccc3)cc2)cc1N1CCN(C)CC1 [TCMDC-138979],-7.206
6,N#Cc1ccc(NC(=O)c2ccc(Cc3ccc4c(c3)CCN(C3CCC3)CC4)cn2)cc1 [TCMDC-136453],22.22
7,Oc1ccc(CCNCCCCCCNCCCc2ccc(Cl)cc2)cc1O [TCMDC-131264],107.9
8,COc1ccc(C(=O)N[C@@H](CC(C)C)C(=O)N[C@H](/C=N/NC(=O)c2ccccc2)CCc2ccccc2)cc1OCCN1CCOCC1 [TCMDC-135529],-24.16
9,CCN1CCC(NCc2ccc(-c3ccc(Cl)s3)cc2)CC1 [TCMDC-141263],93.74
10,CN(Cc1cnc2nc(N)nc(N)c2n1)c1ccc(C(=O)N[C@H](CCC(=O)OC(C)(C)C)C(=O)N[C@@H](CCC(=O)OC(C)(C)C)C(=O)OC(C)(C)C)cc1 [TCMDC-137262],-6.983
11,CN(C)c1ccc(-c2cscc2C(=O)NC2CCCN(Cc3cccnc3)C2)cc1 (stereo not drawn) [TCMDC-134489],34.49
12,Cc1cc(NC(=O)Nc2ccc(Oc3ccccc3)cc2)c2ccccc2n1 [TCMDC-134657],-9.366
13,Cc1cccc2nc(-c3ccc(-c4ccc(CN5CCCC(O)C5)cc4)cc3)[nH]c12.O=C(O)C(F)(F)F (centres unmarked) [TCMDC-133826],35.59
14,CC(C)(C)N1CCC(N(Cc2ccc(-c3ccc(C(F)(F)F)cc3)cc2)C(=O)Cn2c(CCc3cccc(F)c3F)nc(=O)c3cccnc32)CC1 [TCMDC-136050],107.4
15,CCCNCc1ccc(-c2ccc(CN(CCOC)C(=O)[C@H]3CCCO3)cc2)nc1 [TCMDC-141530],80.98
16,COC(=O)c1ccc(CC(C)NCC(O)c2ccc(Cl)c(Cl)c2)cc1 (stereo not drawn) [TCMDC-131431],21.35
17,CCC(C)(C)c1ccc(N2C(N)=NC(N)=NC2(C)C)cc1 [TCMDC-137919],8.342
18,O=C(CCN1C(=O)c2ccccc2C1=O)N1CCN(CC=Cc2ccccc2)CC1 [TCMDC-125744],5.299
19,CC1CN=C(c2ccc(NC(=O)c3ccc(C(=O)Nc4ccc(C5=NCC(C)N5)cc4)cc3)cc2)N1 (centres unmarked) [TCMDC-137474],8.984
20,O=C(NCCCCN1CCC(c2ccc3c(c2O)CCCC3)CC1)c1ccc(-c2ccc(Cl)cc2)cc1 [TCMDC-138661],61.25
21,Cc1cc(N)c2cc(NC(=O)c3cc(C(F)(F)F)cc(C(F)(F)F)c3)ccc2n1 [TCMDC-139377],129.8
22,CN(c1ccc(C(=O)N[C@@H](CCC(=O)O)C(=O)O)cc1)S(=O)(=O)c1ccc2nc(N)[nH]c(=O)c2c1 [TCMDC-137344],2.989
